# Where “and” joins values, the source holds several entries; their conditions need not be identical. Equal entries are not always repeated. Inconclusive results are not listed. Calls of active or inactive are those of the source. The calls were made as follows: active = hit-call score of the fitted dose curve at least 0.9, where 1 is the maximum; inconclusive = response in the unintended direction; inactive = score below 0.9.
# Target: Nuclear receptor subfamily 1 group I member 2 (Homo sapiens) (UniProt O75469)
# Sequence (O75469 whole entry, looked up): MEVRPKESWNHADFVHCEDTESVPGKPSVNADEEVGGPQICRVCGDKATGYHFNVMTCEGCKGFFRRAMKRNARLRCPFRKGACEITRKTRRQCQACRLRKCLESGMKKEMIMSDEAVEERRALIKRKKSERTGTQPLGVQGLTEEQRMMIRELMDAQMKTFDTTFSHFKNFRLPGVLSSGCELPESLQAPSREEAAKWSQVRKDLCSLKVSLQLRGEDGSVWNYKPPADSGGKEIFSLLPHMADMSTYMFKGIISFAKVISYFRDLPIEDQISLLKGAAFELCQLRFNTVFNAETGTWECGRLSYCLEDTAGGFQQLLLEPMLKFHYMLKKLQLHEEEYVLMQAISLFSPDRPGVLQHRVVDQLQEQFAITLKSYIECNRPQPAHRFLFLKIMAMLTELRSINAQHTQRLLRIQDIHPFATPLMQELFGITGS
# Assay: NVS_NR_hPXR: NovaScreen (NVS) Nuclear Receptor Binding Assay for human Pregnane X Receptor (PXR) (AID 2283365);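 also: a drop in FRET signal versus DMSO baseline means the compound binds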
# Experimental: NVS_NR_hPXR is a biochemical, single-readout assay that uses extracted gene-proteins in a cell-free assay. Measurements were taken 2 hours after chemical dosing in a 384-well plate.NVS_NR_hPXR is one of one assay component(s) measured or calculated from the NVS_NR_hPXR assay. It is designed to make measurements of fluorescent resonance energy transfer, a form of binding reporter, as detected with fluorescent resonance energy transfer signals by Time-Resolved Fluorescence Resonance Energy Transfer (TR-FRET) technology.Data from the assay component NVS_NR_hPXR was analyzed into 1 assay endpoint. This assay endpoint, NVS_NR_hPXR, was analyzed in the positive analysis fitting direction relative to DMSO as the negative control and baseline of activity. Using a type of binding reporter, loss-of-signal activity can be used to understand changes in the binding as they relate to the gene NR1I2. Furthermore, this assay endpoint can be referred to as a primary readout, because the performed assay has only produced 1 assay endpoint. To generalize the intended target to other relatable targets, this assay endpoint is annotated to the nuclear receptor intended target family, where the subfamily is non-steroidal.
# Binding assays used specific radioligands (tritiated, iodinated) with non-radioactive competitive displacement ligands in agonist or antagonist protocols (as indicated) and various reference compounds and inhibitors to titrate specific binding to receptors and transporters. Most enzyme assays (CYPs, kinases, phosphatases, proteases, HDACs) used recombinant protein and specific substrates (fluorescence mostly, some colorimetric and radioactive) and inhibitors, followed by a biochemical separation of substrate and product. All assays for the biochemical HTS were initially run in duplicate at a single concentration (10 uM for CYP450 assays and 25 uM for all others). […] Each assay was run with positive and negative controls, and concurrent controls on every plate. The follow-up (secondary) screen tested active chemical-pairs in concentration series, as well as a few additional assays not tested in the primary screen, some selected negative inactives, and several cases re-run in the concentration series for confirmatory purposes.
row,Compound,outcome
1,Cc1ccc(S(=O)(=O)O)cc1,inactive
2,CCCCCCCCCCCC(=O)O,inactive
3,CCCCCCCCCC=CCC1CC(=O)OC1=O (stereo not drawn),inactive

# Target: guinea pig Sigma Receptor, Non-selective Binding, SIGMAR1 (gene 100135589) (UniProt Q60492)
# Sequence (Q60492 whole entry, looked up): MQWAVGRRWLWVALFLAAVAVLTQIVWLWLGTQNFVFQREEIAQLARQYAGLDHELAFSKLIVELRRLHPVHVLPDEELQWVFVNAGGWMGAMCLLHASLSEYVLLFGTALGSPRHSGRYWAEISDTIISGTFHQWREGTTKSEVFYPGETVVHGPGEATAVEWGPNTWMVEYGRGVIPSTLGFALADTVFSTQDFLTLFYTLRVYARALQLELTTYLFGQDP
# Assay: NVS_OR_gSIGMA_NonSelective: NovaScreen (NVS) Nuclear Receptor Binding Assay for guinea pig Sigma Receptor, Non-selective Binding (AID 2283367)
# Outline: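 Guinea pig brain membrane sigma sites were labelled with a radioligand, and bound radioactivity was counted after filtration 1 h post-dose. Compounds were screened at 25 uM in duplicate, then retested as concentration series when active.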
Compound,outcome,AC50
CCN(CC)CC,inactive,
CN(C)c1ccc(C(=C2C=CC(=[N+](C)C)C=C2)c2ccccc2)cc1,,9.34 µM (active) and 12.5 µM (active)
CCCCCCCCCCCCCCCCCC[N+](C)(C)Cc1ccccc1,,2.32 µM (active)
CC[N+](CC)(CC)Cc1ccccc1,,15.5 µM (active)

# Test system: guinea pig Dopamine Transporter (DAT), gene 100714898
# Assay: NVS_TR_gDAT: NovaScreen (NVS) Transporter Assay for guinea pig Dopamine Transporter (DAT) (AID 2283369);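 also: active compounds lower bound radioligand signal relative to DMSO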
# Outline: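 Cell-free striatal membrane prep (guinea pig), 2 h exposure, filtration + scintillation readout of radioligand binding. Single-point 25 uM duplicate; actives rerun singleton, top conc 50 uM.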
Compound,AC50,outcome
COC1=CC(=O)C[C@@H](C)[C@]12Oc1c(Cl)c(OC)cc(OC)c1C2=O,3.8 µM (active),
O=C(c1ccccc1)c1ccccc1,,inactive
CN(C)c1ccc(C(=C2C=CC(=[N+](C)C)C=C2)c2ccccc2)cc1,4.17 µM (active) and 3.93 µM (active),
O=C(CCCN1CCC(O)(c2ccc(Cl)cc2)CC1)c1ccc(F)cc1,0.923 µM (active),
CCCCCc1ccc(O)cc1,10.5 µM (active),
CC(C)(C)c1ccc(O)c(O)c1,45.5 µM (active),
N=C(N)c1ccc(OCCCCCOc2ccc(C(=N)N)cc2)cc1,2.07 µM (active),
CN(C)CCOC(c1ccccc1)c1ccccc1,6.23 µM (active),
CCCCc1oc2ccccc2c1C(=O)c1cc(I)c(OCCN(CC)CC)c(I)c1,17.8 µM (active),
CCC(C)c1ccccc1O (stereo not drawn),,inactive

# Target: Peroxisome proliferator-activated receptor gamma (Homo sapiens) (UniProt P37231)
# Sequence (P37231 whole entry, looked up): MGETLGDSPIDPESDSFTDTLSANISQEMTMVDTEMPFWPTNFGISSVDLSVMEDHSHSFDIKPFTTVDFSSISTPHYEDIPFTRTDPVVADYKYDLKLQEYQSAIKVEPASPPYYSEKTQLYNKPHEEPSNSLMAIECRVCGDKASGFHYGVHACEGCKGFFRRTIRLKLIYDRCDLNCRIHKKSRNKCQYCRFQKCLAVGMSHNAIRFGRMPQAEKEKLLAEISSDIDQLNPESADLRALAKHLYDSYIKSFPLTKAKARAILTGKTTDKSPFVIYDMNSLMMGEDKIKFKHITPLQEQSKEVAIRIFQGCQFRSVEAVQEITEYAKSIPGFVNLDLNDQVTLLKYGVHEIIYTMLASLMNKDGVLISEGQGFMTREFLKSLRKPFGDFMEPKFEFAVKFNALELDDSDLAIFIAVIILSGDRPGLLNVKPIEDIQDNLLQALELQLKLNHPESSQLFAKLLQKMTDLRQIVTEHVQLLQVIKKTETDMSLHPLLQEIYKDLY
# Assay: NVS_NR_hPPARg: NovaScreen (NVS) Nuclear Receptor Binding Assay for human Peroxisome Proliferator-activated Receptor gamma (PPARg) (AID 2283370)
# Outline: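 FP read-out, 2 h post-dose, cell-free extracted receptor protein. Signal loss vs DMSO negative control = binding activity. Single-conc duplicate HTS at 25 uM; concentration-response follow-up for actives.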
Compound,outcome,AC50
CC(O)COc1ccccc1 (stereo not drawn),inactive,
CCCCCCCCCCCC(=O)O,inactive,
CCCCCCCCCC=CCC1CC(=O)OC1=O (stereo not drawn),,25 µM (active)
C=CC(C)(CCC=C(C)C)OC(C)=O (stereo not drawn),inactive,
CC(C)[C@@H]1CC[C@@H](C)C[C@H]1O,inactive,
CCC(C)c1ccccc1O (stereo not drawn),inactive,

# Source: PubChem BioAssay (EPA / NIEHS)
